Compound activity from PubChem BioAssay.
Rows were chosen to be rich in hits. Some 14% of all compounds tested hit in one or more screens of this group.
Cycloheximide cs – Cycloheximide Counterscreen for Small Molecule Inhibitors of Shiga Toxin | cell reporter, cycloheximide protein synthesis inhibition counterscreen | max response, % | 300,000 compounds, 12% hits | AID 2314, 2010; in the data active means max response mostly above about 13%, no sharp cut-off; inactive means mostly below about 14%; further: read at 38.3 µM for the half of the compounds with a filed dose
Shiga toxin inh – A qHTS for Small Molecule Inhibitors of Shiga Toxin. Vero cells, Shiga toxin protein synthesis inhibition reporter. inhibition, % at 38.7 µM. 290,000 compounds, 9.2% hits; in the data active means inhibition mostly above about 28%, no sharp cut-off; inactive means mostly below about 43%
LmPK inh – qHTS Assay for Inhibitors of Leishmania Mexicana Pyruvate Kinase (LmPK). Q27686. purified LmPK, Kinase-Glo ATP luminescence, 1 h. Potency, µM (series often up to 57.5 µM), most hits filed as inhibitors. 290,000 compounds, 0.37% hits
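qHTS format; LmPK 0.1 nM; substrates PEP 0.5 mM and ADP 0.1 mM. One-hour room-temperature incubation, then coupled luciferase luminescence; 0.5 nM enzyme wells mark activation.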
Giardia FBPA inh – qHTS Assay for Inhibitors of Fructose-1,6-bisphosphate Aldolase from Giardia Lamblia; 290,000 compounds, 0.71% hits; purified Giardia FBPA; Potency, µM (titrated, usually from 59.6 µM), most hits filed as inhibitors; A8B2U2; further: nearly all actives have a fitted effect of over 55% in size
Target sequence (A8B2U2 whole entry, looked up): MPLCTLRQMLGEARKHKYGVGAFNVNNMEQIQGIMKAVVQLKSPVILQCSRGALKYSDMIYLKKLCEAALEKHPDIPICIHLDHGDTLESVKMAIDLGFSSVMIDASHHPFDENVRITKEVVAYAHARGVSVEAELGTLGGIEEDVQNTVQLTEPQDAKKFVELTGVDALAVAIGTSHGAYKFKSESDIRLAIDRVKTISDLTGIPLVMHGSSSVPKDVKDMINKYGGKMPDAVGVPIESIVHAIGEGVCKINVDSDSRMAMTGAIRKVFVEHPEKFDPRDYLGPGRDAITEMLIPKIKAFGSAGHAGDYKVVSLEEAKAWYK
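40 nM FBPA preincubated 10 min at RT with compound (up to 57.5 uM final), then substrate plus GAPDH/TPI/NAD/arsenate coupling and diaphorase/resazurin added. Fluorescence read after 20 min at RT, 525/598 nm.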
NS1 function inh – qHTS Assay for Inhibitors of Influenza NS1 Protein Function; Potency, µM (highest dose often 46.1 µM); 270,000 compounds, 0.4% hits; calls by dose curve; further: actives are rising curves; nearly all actives have a fitted effect of over 50% in size
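Growth recovery, yeast-based: influenza A NS1 expressed in S. cerevisiae causes slow growth, and suppressors are detected by OD600. The parent strain without NS1 is used as positive control.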
Of the large screens only hits and unclear results are named; the others gave an inactive call. Unless noted, the call rests on the fitted dose curve; in most records, active means well fitted curve in the direction sought with a large enough effect; inconclusive means small, poorly fitted or top-dose-only effect, or another doubt; inactive means no such curve, though single readings can be large; an effect the other way counts as inactive or inconclusive.

O=C(O)COCC(=O)Nc1ccc(-n2nc(C(F)(F)F)cc2-c2cccs2)cc1	none
O=C1N/C(=C\c2nc3ccccc3s2)c2ccccc21	Cycloheximide cs 62, Shiga toxin inh 76, LmPK inh inconclusive
COc1cc2c(c(OC)c1OC)-c1c(cc3c(c1OC)OCO3)CC(C)C(C)(O)C2OC(=O)c1ccccc1 (centres undefined)	none (no result: LmPK inh, NS1 function inh)
CCOC(=O)c1cc2ccc3ccccc3c2s1	Cycloheximide cs 47.9, Shiga toxin inh 74.8
Cc1nc2ccc(NC(=O)c3ccc([N+](=O)[O-])cc3)cc2[nH]1	Cycloheximide cs 13.7
O=[N+]([O-])c1ccc(CSc2ccc(-c3ccccn3)nn2)cc1	none
CC(=O)c1ccc(N/N=C2/CCCNC2=O)cc1	Cycloheximide cs 22
CCC(c1ccccc1)c1nc(-c2ccccn2)no1 (centres undefined)	none
CC(=O)Nc1cccc(/C(C)=N/NC(=S)NC(C)C)c1	Cycloheximide cs 28.3, Shiga toxin inh 67.4 (no result: NS1 function inh)
COc1cc(CN2CCC(n3nccc3NC(=O)c3ccc4c(c3)OCO4)CC2)ccc1O	none
Cn1c(NC(=O)c2cccnc2)nc2ccccc21	Cycloheximide cs 37.9, Shiga toxin inh active, LmPK inh inconclusive
Cc1cc(C)c(C)c(S(=O)(=O)NCC(=O)Nc2ccccc2F)c1C	none
Brc1cccc(/C=N/Nc2nn[nH]n2)c1	none
O=C1CSC(=S)N1/N=C\c1ccc(Cl)c([N+](=O)[O-])c1	none (no result: Cycloheximide cs, Shiga toxin inh, LmPK inh, Giardia FBPA inh)
COc1cccc(Nc2ncnc3c2cnn3-c2cccc(C)c2)c1	Cycloheximide cs 27, Shiga toxin inh 78, Giardia FBPA inh inconclusive
COc1ccc(OCCSc2nnc(CC(=O)Nc3cccc(Cl)c3Cl)n2C)cc1	Cycloheximide cs 23.5
COc1ccc(OCC(=O)NCCc2c[nH]c3ccccc23)cc1	none
O=C(Oc1cccc(/C=N/NC(=O)c2ccccn2)c1)c1ccc([N+](=O)[O-])cc1	none (no result: Giardia FBPA inh)
Cc1ccc(O)c(C(=O)/C=C/c2ccc3c(c2)OCCO3)c1	Cycloheximide cs 33, Shiga toxin inh 142 (no result: NS1 function inh)
COCCNC(=O)c1n[nH]c2ccccc12	Cycloheximide cs 30.7 (no result: NS1 function inh)
COc1ccc(CN2CCNC(=O)C2CC(=O)N2CCCN(C(C)=O)CC2)c(OC)c1 (centres undefined)	none
O=C(Nc1nc2ccc(Cl)cc2s1)[C@@H]1CCCN1C(=O)c1cccs1	Cycloheximide cs 82, Shiga toxin inh 81
O=C(N[C@H](C(=O)O)c1ccccc1)C1CCC(Cn2nnc3ccccc3c2=O)CC1 (some centres undefined)	none
CC(C)(C)N(Cc1ccccc1)C(=O)CN1C(=O)c2ccccc2C1=O	Cycloheximide cs 38, Shiga toxin inh 55
COc1cc(N=c2ssnc2Cl)c(OC)cc1Cl	Giardia FBPA inh inconclusive
CCOC(=O)/C=C1/N(C)c2ccccc2C1(C)C	none
Cc1ccc(C2/C(=C(/O)c3ccccc3)C(=O)C(=O)N2CCN2CCOCC2)o1 (centres undefined)	none
Cc1ccc(N2CCN(C(=O)c3nn(C)c4c3CS(=O)(=O)c3ccccc3-4)CC2)c(C)c1	none
O=[N+]([O-])c1ccc(N/N=C2\CC3CC=CC23)cc1 (centres undefined)	Cycloheximide cs 41.6, Shiga toxin inh 81.7
N#C/C(=C\c1ccc[nH]1)C(=O)Nc1ccccc1F	Cycloheximide cs 34, Shiga toxin inh 74 (no result: Giardia FBPA inh)
Cc1csc(NC(=O)c2cc3c(s2)CCC3)n1	Cycloheximide cs 64, Shiga toxin inh 86, LmPK inh inconclusive
N#C/C(=C\c1c(Cl)cccc1Cl)c1nc2ccccc2[nH]1	Cycloheximide cs 14
CC(=O)c1cccc(Nc2nc(=O)c3cccnc3s2)c1	none
O=C(COc1ccc(Br)cc1Br)NC(=S)Nc1cccc(CO)c1	Cycloheximide cs 97.4, Shiga toxin inh 86.6
COc1ccccc1N/N=C/c1ccc2c(c1)OCO2	Cycloheximide cs 39
CC(C)Oc1ccc(CCC(=O)NNC(=O)c2ccccc2C(=O)O)cc1	none
c1cc(-n2nnc3cnccc32)ccn1	none
Nc1ccccc1-c1nnc(SCc2ccccc2Cl)[nH]c1=O	none
Cc1cc2nc(N3C(=O)CNC3=S)sc2cc1C	Cycloheximide cs 23, LmPK inh inconclusive
CCOC(=O)C1CCN(S(=O)(=O)c2ccc(OC)c(C(=O)N3CCCCC3)c2)CC1	none
C#CCCCO/N=C1/C[C@@H](O)[C@@H](O)[C@@H]2[C@@H]3C(=O)N([C@@H](C)c4ccccc4)C(=O)[C@H]3CC[C@@H]12	none (no result: Cycloheximide cs, Shiga toxin inh, LmPK inh, NS1 function inh)
O=C(N/N=C/c1ccnc2ccccc12)c1ccccc1O	Cycloheximide cs 27
COc1ccc(C(=O)NC(=S)NNC(=O)Cc2cccs2)cc1	Cycloheximide cs 18, Shiga toxin inh 55, Giardia FBPA inh inconclusive
O=C(c1ccco1)N1CCC2(CCCN(Cc3ccccc3)C2)CC1	none (no result: Cycloheximide cs, Shiga toxin inh, LmPK inh, NS1 function inh)
COC(=O)C1=C(C(=O)OC)[C@@H]2Nc3ccccc3[C@@]23C[C@@H](C(=O)OC)N(S(=O)(=O)c2c(C)noc2C)C3=N1	none (no result: Cycloheximide cs, Shiga toxin inh, NS1 function inh)
Cc1cc2ncc(-c3cccs3)nc2cc1C	Cycloheximide cs 51, Shiga toxin inh 101
O=C(/C=C/c1ccccc1)Nn1cnc2ccccc2c1=O	Cycloheximide cs 21.5
Cc1ccc(F)cc1NCC(=O)Nc1ccc(Br)cc1	Cycloheximide cs 31, Shiga toxin inh 58
CCc1cccc(C)c1NC(=O)C1CC=CCC1C(=O)O (centres undefined)	none
Cc1ccc(C)c(NC(=O)c2cc3ccccn3n2)c1	Cycloheximide cs 26.8, Shiga toxin inh 99.2
Oc1ccc(-c2csc(Nc3ccccn3)n2)cc1	Cycloheximide cs 43.2, Shiga toxin inh 122.0
N#C/C(=C\c1ccc[nH]1)Sc1nc2ccccc2s1	none
Cc1ccccc1Cn1cnc2c(oc3ccccc32)c1=O	none (no result: NS1 function inh)
Cc1nc(NC2CCCCC2)c2nc(-c3ccccc3)n(CCN3CCCCC3)c2n1	none (no result: Cycloheximide cs, Shiga toxin inh, LmPK inh, NS1 function inh)
CCN1/C(=C/c2ccc3ccccc3[n+]2CCCS(=O)(=O)[O-])C=Cc2cc(C)ccc21	none
COCCN(C(=O)c1snc(C(N)=O)c1N)C(C(=O)NC1CCCCC1)c1ccc(N(C)C)cc1 (centres undefined)	none
O=C(CCS(=O)(=O)Cc1ccccc1)Nc1ncc([N+](=O)[O-])s1	Cycloheximide cs 39.0, Shiga toxin inh 57.9
c1ccc(-c2ccc(OCCN3CCCC3)cc2)cc1	Cycloheximide cs 32, Shiga toxin inh 52 (no result: LmPK inh, NS1 function inh)
O=C(CSc1nncc2ccccc12)N1CCCCC1	Cycloheximide cs 45 (no result: NS1 function inh)
COC(=O)NC(=C(Cl)Cl)S(=O)(=O)c1ccccc1	Cycloheximide cs 81.8, Shiga toxin inh 128.2
CSCCC(NC(=O)COc1ccccc1)C(=O)N1CCN(C(C)=O)CC1 (centres undefined)	none (no result: Giardia FBPA inh)
CC(=O)c1cccc(NC(=O)c2noc3c2CCc2ccccc2-3)c1	Cycloheximide cs 34.8, Shiga toxin inh 65.9 (no result: NS1 function inh)
COc1ccc(NC(=S)NC(C)Cc2cccs2)cc1 (centres undefined)	Cycloheximide cs 29, Shiga toxin inh 68 (no result: NS1 function inh)
CCOc1ccc(-n2c(=O)[nH]cc(C(=O)N3CCc4ccccc43)c2=O)cc1	none
CC(C)(C)OC(=O)N/N=C\c1ccc([N+](=O)[O-])s1	Cycloheximide cs 58, Shiga toxin inh 81 (no result: NS1 function inh)
CCNC(=O)/C(C#N)=C/c1c(N2CCCCCC2)nc2ccccn2c1=O	none
CC(C)c1ccc(C(=O)N(c2ccccn2)C(C)c2ccco2)cc1 (centres undefined)	Cycloheximide cs 29.8, Shiga toxin inh 90.5
O=S1OCCN1c1ccccc1 (centres undefined)	none
